# In the library only some 4% were active in any assay of this set; here they are far more common.
# TIM10 inh = TIM10 yeast growth inhibition; S. cerevisiae TIM10 strain growth, BacTiter-Glo luminescence, 24 h; inhibition, % at 10 µM; 330,000 compounds, 1.4% hits;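 active = inhibition of 40% or more at the single tested concentration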;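 also: wild-type TIM10 isogenic control strain grown at permissive 25 °C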
# tim10-1 inh = tim10-1 yeast growth inhibition; AID 463190; inhibition, % at 20 µM; 330,000 compounds, 2.2% hits; S. cerevisiae tim10-1 ts strain growth, BacTiter-Glo, 24 h;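 active = inhibition of at least 40%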;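 also: mutant grown at 25 °C; 0% = DMSO wells with yeast and 100% = wells holding no yeast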
# NLRP3 yeast inh = NALP3 inhibition in yeast | AID 2825 | inhibition, % at 10 µM | 330,000 compounds, 0.39% hits | Yeast reconstituted NLRP3/ASC/caspase-1, beta-gal luminescence, 24 h;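 active = inhibition of 50% or more; inactive = inhibition below 50%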;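 also: plate controls were induced DMSO wells for no effect and uninduced yeast grown without galactose for full effect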
# tim23-1 inh = growth inhibitors of tim23-1 mutant yeast. 330,000 compounds, 1.3% hits. S. cerevisiae tim23-1 growth, BacTiter-Glo luminescence, 24 h. inhibition, % at 20 µM. AID 463212;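 active = growth inhibition of the mutant yeast at or above 50%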;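 also: temperature-sensitive mutant grown at 25 °C; plate controls were DMSO-treated mutant yeast for no effect and medium wells lacking yeast for full effect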
# NALP1 yeast inh = inhibitors of NALP1 inflammasome in yeast | S. cerevisiae NALP1/ASC/caspase-1 growth, X-gal OD620, 72 h | AID 2071 | inhibition, % at 10 µM | 280,000 compounds, 0.61% hits; in the data active = inhibition mostly above about 24%, no sharp cut-off; inactive = mostly below about 32%
# tim10-1 confirm = tim10-1 yeast growth inhibition, confirmed; S. cerevisiae tim10-1 ts strain growth, BacTiter-Glo, 24 h; shares compounds with tim10-1 inh; inhibition, % at 20 µM; 7,400 compounds, 56% hits;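 active = inhibition of yeast growth at or above a set limit in either of two repeat tests at 20 µM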;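 also: tim10-1 mutant grown at permissive 25 °C to find synthetic lethal compounds; 0% = DMSO yeast wells and 100% = medium wells without yeast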
# * = called active by the depositor; / = not tested or not shown.
SMILES,TIM10 inh,tim10-1 inh,NLRP3 yeast inh,tim23-1 inh,NALP1 yeast inh,tim10-1 confirm
Cc1cc(OCC(=O)OCC(=O)Nc2cc(C(F)(F)F)ccc2N2CCOCC2)ccc1Cl,-3,15,15,25,8,/
COc1cccc(NC=C2C(=O)OC(C)(C)OC2=O)c1,-1,18,18,14,-1,/
CCc1nc2ccc(C(=O)N3CCN(c4cccc(OC)c4)CC3)cc2nc1CC,24,46*,10,39,24,13
CC(=O)N(c1ccccc1)C1CC(C)N(C(=O)c2ccccc2)c2ccccc21 (stereo not given),20,42*,12,29,8,22
CN(C(=O)Cn1cccc1C1=NC(c2ccccc2)CO1)c1ccccc1 (stereo not given),21,42*,-9,30,9,18
O=C(c1cc(COc2cccc3cnccc23)on1)N1CCC(c2ccccc2Cl)C1 (stereo not given),12,51*,-2,32,16,3
Cc1ccccc1Oc1cc(NC(=O)CCCn2nc(C)c([N+](=O)[O-])c2C)cc([N+](=O)[O-])c1,9,8,11,24,23,/
CN1/C(=C\C(=O)c2ccco2)c2ccccc2CC1(C)C,1,47*,9,30,22,16
O=C(CS(=O)(=O)c1ccccc1)c1cc2ccccc2oc1=O,17,42*,-10,50,8,1
CCCCN(C(=O)C1=COCCO1)c1c(N)n(Cc2ccccc2)c(=O)[nH]c1=O,-1,43*,23,23,/,5
O=C(COC(=O)C1CC2C=CC1C2)Nc1cccc(S(=O)(=O)N2CCCCCC2)c1 (stereo not given),38,49*,5,37,20,30
Fc1ccc(Cc2nnc(-c3cccs3)o2)cc1,5,2,6,4,-91,/
CC(C)/C(=N\NS(=O)(=O)c1ccc(Br)cc1)c1cccs1,21,41*,-20,36,-2,34*
CC1=NN(C(=O)c2ccccc2-n2cccc2)C(O)(C(F)(F)F)C1 (stereo not given),-16,1,9,-3,9,/
N/C(=N\OC(=O)CCC1CCCC1)c1ccc([N+](=O)[O-])cc1,18,61*,-10,30,2,58*
COc1ccc(CN2CCNC(=O)C2CC(=O)NCCCC2CCCC2)c(F)c1 (stereo not given),14,7,-1,17,15,/
Cc1ccc(NC(=O)Cn2c(=O)cnc3ccccc32)cc1S(=O)(=O)N1CCOCC1,3,-6,5,4,/,/
CC(C)CC1NC(=O)N(CC(=O)Nc2cc(S(=O)(=O)N3CCOCC3)ccc2Cl)C1=O (stereo not given),-5,1,-2,2,/,/
CC(C)COC(=O)c1cccc2c1-c1ccccc1/C2=N\O,26,34,6,8,4,/
COc1ccc(C)cc1NC(=O)N1CCCc2ccccc21,4,47*,9,26,6,15
Cc1ccc(C(=O)Nc2sc3c(c2C(=O)O)CCCC3)o1,24,-2,1,12,-3,/
N#Cc1ccccc1S(=O)(=O)N1CCC(C(=O)NCc2ccccc2CN2CCCC2)CC1,7,5,0,1,/,/
CCCCNC(=O)C(=O)Nc1cc2c3c(c1)CCC(=O)N3CCC2,-31,43*,6,-16,22,-35
Cc1ccccc1N=C1NN=C(c2ccccc2F)CS1,6,42*,-1,15,20,22
O=C(c1ccc(S(=O)(=O)Cc2cc(F)ccc2F)c([N+](=O)[O-])c1)N1CCCCC1,20,44*,25,44,6,29*
SMILES,TIM10 inh,tim10-1 inh,NLRP3 yeast inh,tim23-1 inh,NALP1 yeast inh,tim10-1 confirm
COc1ccc(C2C=C(C34CC5CC(CC(C5)C3)C4)NC(=S)N2)cc1OC (stereo not given),8,56*,-4,40,12,17
C/C(=N\NC(=O)c1cc(-c2ccc(C)s2)[nH]n1)c1ccco1,-7,-31,22,3,20,/
Cc1ccc2[nH]c3c(N4CCN(Cc5ccc6c(c5)OCO6)CC4)ncnc3c2c1,/,/,/,/,5,/
COc1ccc(CN2C(=NC(=O)C3CC3)SC3CS(=O)(=O)CC32)cc1OC (stereo not given),-1,-15,6,5,14,/
O=C(NCCc1ccc(Cl)cc1)c1ccc(S(=O)(=O)N2CCCC2)cc1,33,48*,23,24,/,45*
CC1=C(C(=O)OC(C)C)C(c2cccs2)NC(=S)N1 (stereo not given),10,29,26,15,11,/
COc1ccc(S(=O)(=O)n2nc(OC(=O)c3ccco3)cc2N)cc1,-2,41*,2,33,6,24
Cc1ccc(Cn2c(=O)sc3ccccc3c2=O)cc1,10,8,49,18,33,/
N=c1c2c(-c3ccccc3)c(-c3ccccc3)n(Cc3ccco3)c2ncn1CCO,32,43*,7,36,14,28
Cc1cc(N2CCOCC2)nc2ccc(NC(=S)NCCC(C)C)cc12,12,44*,11,27,-1,28*
CCC(C)NC(=O)c1ccc(Cl)c(S(=O)(=O)Nc2ccccc2N2CCOCC2)c1 (stereo not given),2,2,9,12,/,/
COc1ccc(C(=O)/C(=C/O)N=Nc2ccc(F)cc2)cc1,22,45*,3,32,3,9
CC(=O)NN1C(=O)/C(=C/c2ccc(C(C)C)cc2)SC1=S,3,42*,26,41,20,39*
CCOc1ccc(N(CC(=O)NCCc2ccc(C)cc2)S(=O)(=O)c2c(C)noc2C)cc1,24,7,9,3,18,/
CCOC(=O)/C=C/C(=O)Nc1ccccc1C(=O)NC1CCCCC1,38,46*,21,33,11,22
CC(C)Cc1ccccc1S(N)(=O)=O,-2,5,-7,16,2,/
Cc1ccc2c(C(=O)CCl)c(C)[nH]c2c1,38,1,-3,35,/,/
CCOC(=O)C1=C(C)N=c2s/c(=C/c3ccccc3)c(=O)n2C1c1ccc(OC)c(OC)c1 (stereo not given),-12,-3,7,13,7,/
CSCCC(NC(=O)c1ccco1)C(=O)Nc1ccncc1 (stereo not given),13,1,4,8,9,/
CN(CCCS(=O)(=O)[O-])c1ccc(/C=C/c2ccc3ccccc3[n+]2C)cc1,8,43*,2,39,14,5
OCC1(CCc2ccccc2)CCN(Cc2cccn2-c2cccnc2)CC1,-2,5,11,0,-1,/
COCCN(Cc1ccccc1)C(=S)Nc1ccc(OC(F)F)cc1,23,43*,23,30,/,26
COc1ccccc1NC=C1C(=O)OC2(CCCCC2)OC1=O,17,40*,12,22,-20,22
COc1cc(/C=C(\C#N)C(=O)NCC2CCCO2)ccc1OC(C)C (stereo not given),11,31,4,33,-25,/
O=C1/C(=C/c2cccs2)SC(=S)N1N1CCOCC1,17,9,26,18,4,/
CCS(=O)(=O)c1ccc(-c2cccc(NC(=O)c3ccco3)c2)nn1,-1,25,8,11,/,/

# Compound activity as filed in PubChem.
